Experimental data published in PubChem BioAssay AID1159580 (chemical genetic matrix, 2015).
In all, about 5,500 compounds went through this assay and about 2,000 (36%) were called active. Not shown: some 18% with an inconclusive outcome. Rule as the data show it: active = normalized growth mostly below about 0.91 (no sharp cut-off); inconclusive = no clear call, values can overlap the other calls; inactive = mostly above about 0.92. This is one part of the list.

Experiment: chemical genetic growth profiling, strain panel (AID 1159580);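 also: tested at 20 µM; growth read once vehicle control cultures reached saturation at 30 °C; 1 = growth at the plate median or of vehicle wells; lower values mean less growth of the strain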
Conditions: growth OD

Measured: normalized growth

CC(=O)OCC(CCn1cnc2cnc(N)nc21)COC(C)=O
inactive: S. cerevisiae deletion strains, locus YJR075W, strain HOC1, stronger effect = lower value 0.991 | S. cerevisiae deletion strains, locus YKL009W, strain mrt4, stronger effect = lower value 0.973 | S. cerevisiae deletion strains, locus YKL068W, stronger effect = lower value 0.977 | S. cerevisiae deletion strains, locus YKL085W, strain MDH1 (second series), stronger effect = lower value 0.971 | S. cerevisiae deletion strains, locus YKL085W, strain MDH1, stronger effect = lower value 0.971 | S. cerevisiae deletion strains, locus YKL160W, strain elf1, stronger effect = lower value 0.981 | S. cerevisiae deletion strains, locus YKL190W, strain CNB1, stronger effect = lower value 0.989 | S. cerevisiae deletion strains, locus YKR001C, strain vps1, stronger effect = lower value 0.986 | S. cerevisiae deletion strains, locus YKR026C, strain gcn3, stronger effect = lower value 0.991 | S. cerevisiae deletion strains, locus YKR091W, strain srl3, stronger effect = lower value 0.989 | S. cerevisiae deletion strains, locus YLL001W, strain dnm1, stronger effect = lower value 0.986 | S. cerevisiae deletion strains, locus YLL026W, stronger effect = lower value 0.987 | S. cerevisiae deletion strains, locus YLL041C, strain sdh2, stronger effect = lower value 0.99 | S. cerevisiae deletion strains, locus YLR027C, strain aat2, stronger effect = lower value 0.97 | S. cerevisiae deletion strains, locus YLR039C, strain RIC1, stronger effect = lower value 0.955 | S. cerevisiae deletion strains, locus YLR058C, strain SHM2, stronger effect = lower value 0.977 | S. cerevisiae deletion strains, locus YLR102C, strain apc9, stronger effect = lower value 0.963 | S. cerevisiae deletion strains, locus YLR113W, strain HOG1, stronger effect = lower value 0.966 | S. cerevisiae deletion strains, locus YLR221C, strain rsa3, stronger effect = lower value 1 | S. cerevisiae deletion strains, locus YLR258W, strain gsy2, stronger effect = lower value 0.992 | S. cerevisiae deletion strains, locus YLR262C, strain YPT6 (second series), stronger effect = lower value 0.985 | S. cerevisiae deletion strains, locus YLR262C, strain YPT6, stronger effect = lower value 0.96 | S. cerevisiae deletion strains, locus YLR268W, strain sec22, stronger effect = lower value 0.964 | S. cerevisiae deletion strains, locus YLR320W, strain mms22, stronger effect = lower value 1.01 | S. cerevisiae deletion strains, locus YLR330W, strain CHS5, stronger effect = lower value 0.986 | S. cerevisiae deletion strains, locus YLR342W, strain FKS1 (second series), stronger effect = lower value 1.03 | S. cerevisiae deletion strains, locus YLR342W, strain FKS1, stronger effect = lower value 0.989 | S. cerevisiae deletion strains, locus YLR357W, strain rsc2, stronger effect = lower value 0.969 | S. cerevisiae deletion strains, locus YLR370C, strain arc18, stronger effect = lower value 0.994 | S. cerevisiae deletion strains, locus YLR371W, strain rom2, stronger effect = lower value 0.955 | S. cerevisiae deletion strains, locus YLR384C, strain iki3, stronger effect = lower value 0.974 | S. cerevisiae deletion strains, locus YLR418C, strain cdc73, stronger effect = lower value 0.982 | S. cerevisiae deletion strains, locus YML016C, strain PPZ1, stronger effect = lower value 0.981 | S. cerevisiae deletion strains, locus YML032C, strain rad52, stronger effect = lower value 0.975 | S. cerevisiae deletion strains, locus YML120C, strain ndi1, stronger effect = lower value 0.989 | S. cerevisiae deletion strains, locus YML124C, strain tub3, stronger effect = lower value 0.973 | S. cerevisiae deletion strains, locus YMR058W, strain fet3, stronger effect = lower value 0.988 | S. cerevisiae deletion strains, locus YMR078C, strain ctf18, stronger effect = lower value 0.972 | S. cerevisiae deletion strains, locus YMR125W, strain sto1, stronger effect = lower value 0.986 | S. cerevisiae deletion strains, locus YMR129W, stronger effect = lower value 0.986 | S. cerevisiae deletion strains, locus YMR205C, strain PFK2, stronger effect = lower value 0.992 | S. cerevisiae deletion strains, locus YMR223W, strain ubp8, stronger effect = lower value 0.988 | S. cerevisiae deletion strains, locus YMR231W, strain pep5, stronger effect = lower value 0.986 | S. cerevisiae deletion strains, locus YMR263W, strain SAP30, stronger effect = lower value 0.993 | S. cerevisiae deletion strains, locus YMR307W, strain GAS1, stronger effect = lower value 0.957 | S. cerevisiae deletion strains, locus YNL067W, strain RPL9B, stronger effect = lower value 1 | S. cerevisiae deletion strains, locus YNL071W, strain lat1, stronger effect = lower value 0.995 | S. cerevisiae deletion strains, locus YNL128W, strain TEP1, stronger effect = lower value 0.992 | S. cerevisiae deletion strains, locus YNL153C, strain GIM3, stronger effect = lower value 0.996 | S. cerevisiae deletion strains, locus YNL183C, strain NPR1, stronger effect = lower value 0.959 | S. cerevisiae deletion strains, locus YNL209W, strain ssb2, stronger effect = lower value 0.994 | S. cerevisiae deletion strains, locus YNL233W, strain BNI4, stronger effect = lower value 0.99 | S. cerevisiae deletion strains, locus YNL248C, strain rpa49, stronger effect = lower value 0.991 | S. cerevisiae deletion strains, locus YNL250W, strain rad50, stronger effect = lower value 0.971 | S. cerevisiae deletion strains, locus YNL271C, strain bni1, stronger effect = lower value 0.956 | S. cerevisiae deletion strains, locus YNL298W, strain CLA4, stronger effect = lower value 0.946 | S. cerevisiae deletion strains, locus YNL307C, strain MCK1, stronger effect = lower value 0.99 | S. cerevisiae deletion strains, locus YNL322C, strain KRE1 (second series), stronger effect = lower value 0.995 | S. cerevisiae deletion strains, locus YNL322C, strain KRE1, stronger effect = lower value 0.99 | S. cerevisiae deletion strains, locus YNR049C, strain mso1, stronger effect = lower value 0.983 | S. cerevisiae deletion strains, locus YNR052C, strain pop2, stronger effect = lower value 0.967 | S. cerevisiae deletion strains, locus YOL006C, strain TOP1, stronger effect = lower value 0.955 | S. cerevisiae deletion strains, locus YOL012C, strain htz1 0.703 | S. cerevisiae deletion strains, locus YOL147C, strain pex11, stronger effect = lower value 0.969 | S. cerevisiae deletion strains, locus YOR001W, strain rrp6, stronger effect = lower value 0.974 | S. cerevisiae deletion strains, locus YOR061W, strain CKA2, stronger effect = lower value 0.966 | S. cerevisiae deletion strains, locus YOR069W, strain VPS5, stronger effect = lower value 0.982 | S. cerevisiae deletion strains, locus YOR070C, strain gyp1, stronger effect = lower value 0.996 | S. cerevisiae deletion strains, locus YOR080W, strain dia2, stronger effect = lower value 0.975 | S. cerevisiae deletion strains, locus YOR083W, strain WHI5, stronger effect = lower value 0.987 | S. cerevisiae deletion strains, locus YOR106W, strain vam3, stronger effect = lower value 0.982 | S. cerevisiae deletion strains, locus YOR136W, strain idh2, stronger effect = lower value 0.959 | S. cerevisiae deletion strains, locus YOR144C, strain elg1, stronger effect = lower value 0.958 | S. cerevisiae deletion strains, locus YOR184W, strain ser1, stronger effect = lower value 0.966 | S. cerevisiae deletion strains, locus YOR231W, strain MKK1, stronger effect = lower value 0.991 | S. cerevisiae deletion strains, locus YOR265W, strain rbl2, stronger effect = lower value 0.98 | S. cerevisiae deletion strains, locus YOR270C, strain vph1, stronger effect = lower value 1 | S. cerevisiae deletion strains, locus YOR290C, strain snf2, stronger effect = lower value 1.01 | S. cerevisiae deletion strains, locus YOR316C, strain cot1, stronger effect = lower value 0.958 | S. cerevisiae deletion strains, locus YPL051W, strain arl3, stronger effect = lower value 0.984 | S. cerevisiae deletion strains, locus YPL055C, strain LGE1, stronger effect = lower value 0.992 | S. cerevisiae deletion strains, locus YPL078C, strain atp4, stronger effect = lower value 0.976 | S. cerevisiae deletion strains, locus YPL106C, strain sse1, stronger effect = lower value 0.973 | S. cerevisiae deletion strains, locus YPL240C, strain hsp82, stronger effect = lower value 0.973 | S. cerevisiae deletion strains, locus YPL241C, strain CIN2, stronger effect = lower value 0.993 | S. cerevisiae deletion strains, locus YPL256C, strain CLN2, stronger effect = lower value 0.958 | S. cerevisiae deletion strains, locus YPR119W, strain clb2, stronger effect = lower value 0.974 | S. cerevisiae deletion strains, locus YPR141C, strain kar3, stronger effect = lower value 0.943 | S. cerevisiae deletion strains, locus YPR163C, strain tif3, stronger effect = lower value 0.966 | S. cerevisiae deletion strains, locus YPR167C, strain met16, stronger effect = lower value 0.962 | S. cerevisiae deletion strains, strain wtn01, stronger effect = lower value 0.965 | S. cerevisiae strains, strain wild type, stronger effect = lower value 0.994
